In PubChem BioAssay (EPA / NIEHS) one finds outcome and AC50 data, which are given here for 25 compounds.

Structures are written as SMILES. Active and inactive are the calls of the source. Rule for the calls: active = hit-call score of the fitted dose curve at least 0.9, where 1 is the maximum; inactive = score below 0.9.

The target in experiment [1] is CCAAT/enhancer-binding protein beta (Homo sapiens) (UniProt P17676). As to the kind of experiment: ATG_C_EBP_CIS: Attagene CIS-FACTORIAL HepG2 Assay for human CCAAT/Enhancer Binding Protein (C/EBP) beta (AID 2282927). The following applies: HepG2 Attagene cis-factorial transcription factor reporter; actives raise or lower the signal. The method, boiled down:
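RT-PCR/capillary electrophoresis fluorescence of reporter mRNA, 24 h post-dose, in HepG2 cells carrying transfected cis-promoter reporter units. Bidirectional curve fitting against DMSO baseline captures gain or loss of signal.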

Experiment [2] is described as follows: ATG_CMV_CIS: Attagene CIS-FACTORIAL HepG2 Assay for human CMV (Internal Marker) (AID 2282928).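 Note: endpoint acts as a background internal control marker rather than a target.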 The following applies: HepG2 CMV promoter reporter, transcription factor profiling; actives raise or lower the signal. The method, boiled down: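 CMV internal-marker background readout in transiently transfected HepG2 cells bearing cis-regulated reporter units. Reporter mRNA is measured 24 h after dosing by RT-PCR and capillary electrophoresis, with bidirectional fitting against DMSO.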

Experiment [3] in a line: ATG_DR4_LXR_CIS: Attagene CIS-FACTORIAL HepG2 Assay for human Liver X Receptor (LXR), DR4 submotif (AID 2282929). Conditions: HepG2 Attagene DR4 cis-reporter, mRNA transcription; AC50: actives raise or lower the signal unless noted; outcome: actives raise or lower the signal unless noted. In short, it runs like this: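 After transient transfection with multiplexed cis-promoter reporter units, HepG2 cells received test chemicals for 24 h. Reporter mRNA induction, detected by fluorescence after RT-PCR and capillary electrophoresis, was scored relative to DMSO.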

The target in experiment [4] is Aryl hydrocarbon receptor (Homo sapiens) (UniProt P35869). As to the kind of experiment: ATG_Ahr_CIS: Attagene CIS-FACTORIAL HepG2 Assay for human Aryl Hydrocarbon Receptor (Ahr) (AID 2282930). Conditions: HepG2 AhR cis-factorial reporter transcription; actives raise or lower the signal. The method, boiled down: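 HepG2 cells transiently transfected with cis-element-driven multiplexed reporter transcription units; endogenous transcription factor activity measured as reporter mRNA 24 h after dosing. RT-PCR, 6-FAM labelling, HpaI digestion, capillary electrophoresis; bidirectional fitting versus DMSO baseline.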

The nature of experiment [5]: ATG_AP_1_CIS: Attagene CIS-FACTORIAL HepG2 Assay for human Activator Protein 1 (AP-1) (AID 2282931). The following applies: HepG2 Attagene cis-factorial AP-1 reporter mRNA; actives raise or lower the signal. In short, it runs like this:
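After 24 h incubation with test chemical, RNA from transfected HepG2 cells was reverse-transcribed, amplified, fluorescently labelled and digested before capillary electrophoresis. Reporters were driven by cis-regulatory promoters; activity fitted bidirectionally versus DMSO.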

The nature of experiment [6]: ATG_AP_2_CIS: Attagene CIS-FACTORIAL HepG2 Assay for human Activator Protein 2 (AP-2) (AID 2282932). The following applies: HepG2 AP-2 cis-reporter, Attagene transcription factor profiling; AC50: actives raise or lower the signal unless noted; outcome: actives raise or lower the signal unless noted. The method, boiled down:
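Bidirectional curve fitting against DMSO was applied to reporter mRNA signals from HepG2 cells 24 h after dosing. Cis-promoter reporter units, transiently transfected, were read by RT-PCR plus capillary electrophoresis.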

A short description of experiment [7]: ATG_BRE_CIS: Attagene CIS-FACTORIAL HepG2 Assay for human Bone Morphogenetic Protein (BMP) Response Element (BRE) (AID 2282933). The following applies: HepG2 BMP response element reporter, Attagene transcription factor profiling; actives raise or lower the signal. In short, it runs like this: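 Read-out: reporter mRNA induction quantified by RT-PCR and capillary electrophoresis after 24 h chemical exposure of transfected HepG2 cells. Endogenous factor activity on the BMP response element; gain or loss fitted against DMSO baseline.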

For experiment [8], the target named is Retinoic acid receptor alpha (Homo sapiens) (UniProt P10276). As to the kind of experiment: ATG_DR5_RAR_CIS: Attagene CIS-FACTORIAL HepG2 Assay for human Retinoic Acid Receptor Alpha (RARE), DR5 submotif (AID 2282934).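 For AC50: reporter responds to endogenous RAR alpha beta and gamma in HepG2 not RARA alone.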 Conditions: HepG2 Attagene cis-factorial RARE DR5 reporter, mRNA; actives raise or lower the signal. In short, it runs like this: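 HepG2 cells transiently transfected with multiplexed reporter units under cis (DR5 RARE) promoters, so endogenous transcription factor activity is measured. After 24 h compound exposure, reporter mRNA is quantified by RT-PCR with fluorescent labelling and capillary electrophoresis; bidirectional fitting versus DMSO.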

Experiment [9] has as its target Transcription factor E2F1 (Homo sapiens) (UniProt Q01094). Kind of experiment: ATG_E2F_CIS: Attagene CIS-FACTORIAL HepG2 Assay for human E2F Transcription Factor 1 (AID 2282935). The following applies: HepG2 Attagene cis-reporter, E2F reporter RNA transcripts; actives raise or lower the signal. The method, boiled down:
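Multiplexed cis-reporter assay: HepG2, transient transfection, 24 h dosing, mRNA quantitation by labeled RT-PCR and CE.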

Experiment [10] can be described thus: ATG_E_Box_CIS: Attagene CIS-FACTORIAL HepG2 Assay for human Enhancer Box (E-box) (AID 2282936). The following applies: HepG2 E-box cis-reporter transcription, actives raise or lower the signal. The method, boiled down: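 Multiplexed CIS reporter system in transiently transfected HepG2 cells measures native transcription factor activity. Reporter RNA after 24 h exposure is profiled by RT-PCR-capillary electrophoresis.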

Retinoic acid receptor alpha (Homo sapiens), sequence (P10276 whole entry, looked up): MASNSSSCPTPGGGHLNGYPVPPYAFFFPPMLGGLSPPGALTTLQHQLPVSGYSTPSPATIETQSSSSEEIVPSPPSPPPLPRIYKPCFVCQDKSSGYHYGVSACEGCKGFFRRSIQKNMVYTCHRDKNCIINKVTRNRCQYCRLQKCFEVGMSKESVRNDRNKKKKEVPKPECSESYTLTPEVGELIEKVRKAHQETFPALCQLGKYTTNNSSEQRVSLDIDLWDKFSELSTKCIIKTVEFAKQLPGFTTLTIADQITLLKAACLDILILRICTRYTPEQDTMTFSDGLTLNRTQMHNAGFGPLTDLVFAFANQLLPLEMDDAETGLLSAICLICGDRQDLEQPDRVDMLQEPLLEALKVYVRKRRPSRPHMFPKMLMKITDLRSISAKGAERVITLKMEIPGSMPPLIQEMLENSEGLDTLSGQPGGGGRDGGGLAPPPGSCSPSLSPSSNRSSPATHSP
Transcription factor E2F1 (Homo sapiens), sequence (Q01094 whole entry, looked up): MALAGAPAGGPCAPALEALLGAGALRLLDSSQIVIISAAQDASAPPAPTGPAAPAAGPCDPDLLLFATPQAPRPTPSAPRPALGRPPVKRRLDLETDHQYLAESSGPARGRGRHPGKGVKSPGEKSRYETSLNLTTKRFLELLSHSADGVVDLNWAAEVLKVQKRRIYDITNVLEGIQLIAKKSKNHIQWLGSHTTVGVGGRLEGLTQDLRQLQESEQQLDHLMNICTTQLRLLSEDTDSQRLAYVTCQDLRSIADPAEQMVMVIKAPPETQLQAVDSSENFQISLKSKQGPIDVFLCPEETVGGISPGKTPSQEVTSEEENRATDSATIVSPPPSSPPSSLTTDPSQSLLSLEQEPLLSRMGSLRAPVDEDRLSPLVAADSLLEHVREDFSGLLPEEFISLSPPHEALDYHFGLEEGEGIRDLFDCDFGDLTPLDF
Aryl hydrocarbon receptor (Homo sapiens), sequence (P35869 whole entry, looked up): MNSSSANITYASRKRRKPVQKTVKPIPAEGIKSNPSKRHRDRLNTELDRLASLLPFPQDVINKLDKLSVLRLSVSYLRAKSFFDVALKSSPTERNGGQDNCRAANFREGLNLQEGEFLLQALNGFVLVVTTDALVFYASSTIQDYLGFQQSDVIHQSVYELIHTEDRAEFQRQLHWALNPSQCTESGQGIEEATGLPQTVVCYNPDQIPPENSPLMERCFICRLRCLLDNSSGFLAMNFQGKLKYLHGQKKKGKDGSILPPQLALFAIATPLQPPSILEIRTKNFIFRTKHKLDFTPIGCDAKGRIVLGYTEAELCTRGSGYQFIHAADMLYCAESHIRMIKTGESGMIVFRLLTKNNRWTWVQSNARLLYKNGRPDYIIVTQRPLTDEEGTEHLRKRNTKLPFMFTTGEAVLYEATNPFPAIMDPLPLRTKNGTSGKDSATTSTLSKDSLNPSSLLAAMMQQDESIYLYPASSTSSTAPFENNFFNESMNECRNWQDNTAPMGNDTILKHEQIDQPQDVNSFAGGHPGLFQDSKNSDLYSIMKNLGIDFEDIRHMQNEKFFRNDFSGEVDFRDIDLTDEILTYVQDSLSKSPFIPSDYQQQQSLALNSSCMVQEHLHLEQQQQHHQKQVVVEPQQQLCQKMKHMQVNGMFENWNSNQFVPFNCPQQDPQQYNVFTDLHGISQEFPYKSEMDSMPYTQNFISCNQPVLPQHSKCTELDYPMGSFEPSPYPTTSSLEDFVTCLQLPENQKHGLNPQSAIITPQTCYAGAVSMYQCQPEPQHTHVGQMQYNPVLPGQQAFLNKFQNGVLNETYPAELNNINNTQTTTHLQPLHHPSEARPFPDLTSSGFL
CCAAT/enhancer-binding protein beta (Homo sapiens), sequence (P17676 whole entry, looked up): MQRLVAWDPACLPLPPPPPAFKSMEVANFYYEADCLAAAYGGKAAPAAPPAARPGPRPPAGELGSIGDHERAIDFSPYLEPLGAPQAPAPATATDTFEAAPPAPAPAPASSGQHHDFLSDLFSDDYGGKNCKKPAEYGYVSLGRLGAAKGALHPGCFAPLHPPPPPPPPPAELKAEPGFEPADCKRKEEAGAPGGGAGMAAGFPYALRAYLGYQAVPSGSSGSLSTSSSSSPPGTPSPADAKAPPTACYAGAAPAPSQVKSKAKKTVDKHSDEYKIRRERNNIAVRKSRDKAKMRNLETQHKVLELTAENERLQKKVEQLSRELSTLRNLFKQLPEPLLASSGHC

Take `C=Cc1ccc(O)c(OC)c1`: the result in experiment [1], in [2], in experiment [3], in [4], in [5] and in experiment [6] was inactive. The outcome in [7], in experiment [8], in [9] and in [10] was inactive.

As to `CCOC=O`, the outcome in experiment [1], in experiment [2], in experiment [3], in experiment [4], in experiment [5] and in experiment [6] was inactive. Also, the outcome in [7], in experiment [8], in [9] and in experiment [10] was inactive.

One may read the AC50 as the concentration giving half of the maximal activity seen. As to `O=C(Nc1cccc([N+](=O)[O-])c1)c1cc2ccccc2cc1O`, the outcome in experiment [1], in experiment [2], in experiment [3], in experiment [6], in experiment [8] and in experiment [10] was inactive. The AC50 in experiment [4] was 0.411 µM (active); in experiment [5], 2.31 µM (active); in experiment [7] it was 1.17 µM (active); in experiment [9], 2.35 µM (active).

As for `CCCCCCCCC1CCC(=O)O1` (centres undefined), the result in [1], in [2], in [3], in [4], in experiment [5] and in [6] was inactive. In addition, the compound was classed as inactive in experiment [7] and in experiment [9].

For the compound `c1cc[nH]c1`, the result in experiment [1], in experiment [2], in [3], in experiment [4], in experiment [5] and in [6] was inactive. Further, the outcome in experiment [7], in experiment [8], in [9] and in experiment [10] was inactive.

In the case of `CCC(C)c1ccccc1O` (centres undefined), the result in experiment [1], in experiment [2], in experiment [3], in experiment [4], in experiment [5] and in [6] was inactive. Besides, the result in [7], in [9] and in [10] was inactive.

Turning to `O=C(c1ccccc1)c1ccccc1`, the outcome in [1], in experiment [2], in experiment [3], in [4], in experiment [5] and in [6] was inactive. Moreover, the call in experiment [8], in experiment [9] and in experiment [10] was inactive.

Turning to `CCCCCCCCC(C)=O`, the result in [1], in experiment [2], in [3], in experiment [4], in experiment [5] and in experiment [6] was inactive. Also, the compound was classed as inactive in [7], in experiment [9] and in [10].

Turning to `C=CC(=C)CC/C=C(\C)CCC=C(C)C`, the result in experiment [1], in [2], in experiment [3], in experiment [4], in experiment [5] and in experiment [6] was inactive. Also, the outcome in experiment [7], in [9] and in experiment [10] was inactive.

Consider `CCCCCCCC(OC)OC`, for which the result in experiment [1], in experiment [2], in experiment [3], in experiment [4], in experiment [5] and in experiment [6] was inactive. For the same compound, the compound was called inactive in experiment [8], in experiment [9] and in experiment [10].

For `CCCCCCCCCCCCOC(=O)c1cc(O)c(O)c(O)c1`, the outcome in experiment [1], in [2], in [4], in experiment [6] and in experiment [9] was inactive. For the same compound, the AC50 in experiment [3] was 6.4 µM (active); in experiment [5] it was 11.1 µM (active).

Turning to `CN(CCO)S(=O)(=O)C(F)(F)C(F)(F)C(F)(F)C(F)(F)C(F)(F)C(F)(F)C(F)(F)C(F)(F)F`, the result in experiment [1], in experiment [2], in experiment [3], in [4], in experiment [5] and in [6] was inactive. The outcome in experiment [8], in experiment [9] and in experiment [10] was inactive.

As to `Nc1cc(Cl)c(-c2cc(Cl)c(N)cc2Cl)cc1Cl`, the result in [1], in experiment [4], in experiment [6], in experiment [8] and in experiment [9] was inactive. Further, the AC50 is 2.08 µM (active) in [2], 2.65 µM (active) in [3] and 3.81 µM (active) in [5].

Turning to `O=C1Cc2ccccc2N1c1c(Cl)cccc1Cl`, the outcome in experiment [1], in experiment [2], in experiment [4], in experiment [5], in experiment [6] and in experiment [9] was inactive. Besides, in [10], the outcome was inactive. Moreover, the AC50 in [3] was 66.4 µM (active); in experiment [7], 100 µM (active).

For the compound `Brc1cc(Br)c(Oc2c(Br)cc(Br)c(Br)c2Br)cc1Br`, the outcome in experiment [1], in [2], in [3], in experiment [4], in experiment [5] and in experiment [6] was inactive. The call in experiment [7], in [9] and in experiment [10] was inactive.

On to `O=C1c2ccc(O)c(O)c2C(=O)c2c(O)ccc(O)c21`, for which the outcome in [1], in [3], in experiment [6], in experiment [7] and in [9] was inactive. The AC50 is 4.28 µM (active) in experiment [2], 0.0722 µM (active) in experiment [4], 50 µM (active) in experiment [5] and 6.45 µM (active) in [10].

With `CC1CCC(C(=O)O)CC1` (centres undefined), the result in [1], in experiment [2], in experiment [3], in experiment [4], in experiment [5] and in [6] was inactive. Moreover, the outcome in experiment [7], in experiment [9] and in experiment [10] was inactive.

For the compound `COC(O)c1ccccc1` (centres undefined), the result in experiment [1], in experiment [2], in experiment [3], in experiment [4], in [5] and in experiment [6] was inactive. The result in experiment [9] and in experiment [10] was inactive.

As for `C=CC(=O)OCCC(F)(F)C(F)(F)C(F)(F)C(F)(F)C(F)(F)C(F)(F)C(F)(F)C(F)(F)F`, the result in experiment [1], in [2], in experiment [3], in [4], in experiment [5] and in experiment [6] was inactive. The result in experiment [9] was inactive. Besides, the AC50 in [8] was 15.2 µM (active).

On to `Cc1cccc2c1ccc1ccccc12`, for which the outcome in experiment [1], in [2], in [3], in experiment [4], in [5] and in experiment [6] was inactive. Also, the outcome in experiment [8], in experiment [9] and in experiment [10] was inactive.

Consider `CCCC=O`, for which the result in experiment [1], in experiment [2], in experiment [3], in experiment [4], in experiment [5] and in experiment [6] was inactive. The compound was classed as inactive in [7] and in experiment [10].

For the compound `O=C(CCCN1CCC(O)(c2ccc(Cl)cc2)CC1)c1ccc(F)cc1`, the outcome in [1], in experiment [3], in experiment [4], in experiment [6] and in experiment [7] was inactive. The values for the AC50 in experiment [2], in [5] and in experiment [10] were 49.7 µM (active), 60.1 µM (active) and 22 µM (active), respectively.

Regarding `Nc1ccc(O)c(C(=O)O)c1`, the outcome in experiment [1], in [2], in [3], in [4], in experiment [5] and in experiment [6] was inactive. Also, the call in experiment [8], in experiment [9] and in [10] was inactive.

As for `O=C1C=CC(=O)N1c1cccc(N2C(=O)C=CC2=O)c1`, the outcome in [1], in experiment [2], in experiment [3], in [4], in experiment [5] and in experiment [6] was inactive. Moreover, the outcome in [8], in experiment [9] and in experiment [10] was inactive.

In the case of `FCOC(C(F)(F)F)C(F)(F)F`, the outcome in experiment [1], in [2], in experiment [3], in experiment [4], in experiment [5] and in experiment [6] was inactive. Further, the result in experiment [10] was inactive.
